Measured values reported in PubChem BioAssay.
Unmarked numbers belong to inactive results. The source made the active and inactive calls.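 Rule for the calls, unless noted: active = mean inhibition over 43.08%, the solvent-only control mean plus 3 SD; inactive = the rest.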

Tests used:
[1] = target: Nuclear receptor coactivator 3 (Homo sapiens) (UniProt Q9Y6Q9); test: SRC3 coactivator transcriptional activity inhibitors, confirmation, cell-based, luminescence, quadruplicate (AID 588792); conditions: HEK293 GAL4-SRC3 luciferase reporter, at 3.6 µM, hits give high values;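 note: 0% = DMSO treated cells and 100% = gossypol at 36 µM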
[2] = tested on: transactivating tegument protein VP16 (Human herpesvirus 1), Gal4-VP16 luciferase reporter; test: VP16 transactivation inhibitors, counter-screen for SRC3 inhibitor project, cell-based, luminescence, high throughput (AID 588794; in the data active = inhibition above about 30%); conditions: mammalian cells, VP16-driven luciferase reporter luminescence; at 3.6 µM; hits give high values

Chain of Nuclear receptor coactivator 3 (Homo sapiens) (Q9Y6Q9 whole entry, looked up, the tested form may be a part): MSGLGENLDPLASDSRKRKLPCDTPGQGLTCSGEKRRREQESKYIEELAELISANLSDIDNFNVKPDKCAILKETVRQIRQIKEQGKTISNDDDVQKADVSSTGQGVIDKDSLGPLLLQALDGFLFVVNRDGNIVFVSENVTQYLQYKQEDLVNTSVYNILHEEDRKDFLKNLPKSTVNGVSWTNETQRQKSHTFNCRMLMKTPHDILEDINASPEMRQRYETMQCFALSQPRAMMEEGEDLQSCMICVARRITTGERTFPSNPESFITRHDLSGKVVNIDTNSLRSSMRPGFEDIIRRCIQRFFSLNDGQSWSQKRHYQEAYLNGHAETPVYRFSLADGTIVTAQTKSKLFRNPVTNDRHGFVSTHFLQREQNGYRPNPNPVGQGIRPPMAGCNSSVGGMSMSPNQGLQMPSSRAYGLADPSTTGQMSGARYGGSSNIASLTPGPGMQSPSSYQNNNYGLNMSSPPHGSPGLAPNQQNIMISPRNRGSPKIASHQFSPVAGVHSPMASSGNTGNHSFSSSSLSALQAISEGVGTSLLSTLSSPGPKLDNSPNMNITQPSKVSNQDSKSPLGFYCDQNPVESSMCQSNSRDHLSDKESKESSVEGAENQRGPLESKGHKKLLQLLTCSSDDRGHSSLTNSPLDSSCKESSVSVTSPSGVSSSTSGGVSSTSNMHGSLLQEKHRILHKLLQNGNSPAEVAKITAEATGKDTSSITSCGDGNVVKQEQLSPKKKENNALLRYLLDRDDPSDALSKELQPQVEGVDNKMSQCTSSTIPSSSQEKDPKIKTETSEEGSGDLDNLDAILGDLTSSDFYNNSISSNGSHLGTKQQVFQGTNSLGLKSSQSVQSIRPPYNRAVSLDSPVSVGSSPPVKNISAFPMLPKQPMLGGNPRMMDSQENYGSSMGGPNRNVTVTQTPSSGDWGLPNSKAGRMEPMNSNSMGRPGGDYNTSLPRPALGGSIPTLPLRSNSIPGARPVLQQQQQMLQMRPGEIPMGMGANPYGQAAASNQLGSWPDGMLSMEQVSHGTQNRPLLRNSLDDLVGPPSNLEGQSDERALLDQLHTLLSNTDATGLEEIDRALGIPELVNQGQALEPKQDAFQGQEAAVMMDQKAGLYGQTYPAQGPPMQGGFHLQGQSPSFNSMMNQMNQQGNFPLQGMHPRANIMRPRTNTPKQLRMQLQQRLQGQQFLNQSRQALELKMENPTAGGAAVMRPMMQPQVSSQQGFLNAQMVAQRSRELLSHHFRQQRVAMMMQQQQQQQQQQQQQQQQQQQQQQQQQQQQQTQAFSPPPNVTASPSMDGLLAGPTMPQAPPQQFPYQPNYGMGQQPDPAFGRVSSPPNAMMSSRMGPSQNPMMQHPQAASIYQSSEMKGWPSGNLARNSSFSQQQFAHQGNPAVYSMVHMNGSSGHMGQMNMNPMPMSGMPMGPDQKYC

Row | SMILES | inhibition [1] | inhibition [2]
1 | O=C(CNc1cccc2ccccc12)N/N=C/c1ccc[nH]1 | 7.38% | 5.09%
2 | CCOC(=O)C1=C(C)N[C@@]2(O)c3ccccc3C(=O)[C@@]12O | 2.93% | -4.31%
3 | O=C(CCc1ccccc1)N/N=C/c1cc(Br)ccc1O | 24.5% | 17.2%
4 | COc1cccc(/C=N/NC(=O)CNC(=O)C(c2ccccc2)c2ccccc2)c1O | 17.2% | 20.7%
5 | CC1=C/C(=N\OS(=O)(=O)c2ccccc2)C(C)=CC1=O | 19.7% | 9.07%
6 | CN1C(=O)C2(C(C#N)=C(N)N(c3cc(Cl)cc(Cl)c3)C3=C2C(=O)CC(C)(C)C3)c2ccccc21 (configuration not stated) | 46.5% (active) | 25.6%
7 | CCC(O)CC(C(=O)NNc1ccccc1)C(=O)NNc1ccccc1 (configuration not stated) | -2.21% | 11.1%
8 | Cn1nc(C(F)(F)F)c(-c2ccc(Br)cc2)c1NC(=O)c1ccco1 | 7.4% | -1.15%
9 | Cc1cccc(Nc2nc(N)c([N+](=O)[O-])c(N3CC(C)CC(C)C3)n2)c1 (configuration not stated) | 3.08% | 15.7%
10 | CC(C)C(=O)N1CCN(c2ccc(NC(=O)COc3ccccc3[N+](=O)[O-])cc2)CC1 | 12.7% | 28.6%
11 | COn1c(C)c(C(C)=O)c2c3nonc3ccc21 | 22.5% | 33.5% (active)
12 | Cc1cccc(C)c1NC(=O)c1ccc(-c2ccc(Cl)cc2Cl)o1 | 28.4% | 23%
13 | O=C(CN1C(=O)c2ccccc2S1(=O)=O)c1ccc(F)cc1 | -13.1% | 17.6%
14 | c1ccc(-n2nnnc2NCCCN2CCOCC2)cc1 | -14.3% | -8.35%
15 | COc1ccc(CCN2C(=O)C(Oc3ccccc3C)C2c2ccc3c(c2)OCO3)cc1 (configuration not stated) | 2.45% | 8.58%
16 | COc1cccc(C(=O)Oc2c(Br)cc(Br)cc2/C=N/NC(=O)c2cc(C)[nH]n2)c1 | 18.3% | 18.3%
